# Measured values as given in PubChem BioAssay.
# Active and inactive are the calls of the source. Unless noted, how the calls were made is not given here.
# Tests used:
# [1] = system: XIP peptide (Xip251-270) binding; assay: small-molecule binders of XIP peptide, primary screen, biochemical, small-molecule microarray, fluorescence 635/667 nm, 0.1 µg/mL protein (AID 1182); details: fluorescent protein binding, 635 nm, higher = more signal, called active from +8 up or from −8 down
# [2] = system: XIP peptide (Xip251-270); assay: small-molecule binders of XIP peptide, primary screen, biochemical, small-molecule microarray, fluorescence 635/667 nm, 0.5 µg/mL protein (AID 1183); details: small-molecule microarray binding, fluorescence 635 nm; higher = more signal
# [3] = Plasmodium falciparum growth inhibition, primary screen, strain 3D7, DAPI fluorescence, 100 nL (AID 1184);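 further: parasites grown inside human red blood cells in medium with human serum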; details: P. falciparum 3D7 growth, 3 d, higher = more signal
# [4] = target: Homeobox protein Hox-A13 (Mus musculus) (UniProt Q62424); assay: inhibitors of HoxA13-DNA binding, primary screen, biochemical, fluorescence polarization, labeled oligonucleotide (AID 1185); details: 15 min, higher = more signal, called active from +8 up or from −8 down
# Chain of Homeobox protein Hox-A13 (Mus musculus) (Q62424 whole entry, looked up): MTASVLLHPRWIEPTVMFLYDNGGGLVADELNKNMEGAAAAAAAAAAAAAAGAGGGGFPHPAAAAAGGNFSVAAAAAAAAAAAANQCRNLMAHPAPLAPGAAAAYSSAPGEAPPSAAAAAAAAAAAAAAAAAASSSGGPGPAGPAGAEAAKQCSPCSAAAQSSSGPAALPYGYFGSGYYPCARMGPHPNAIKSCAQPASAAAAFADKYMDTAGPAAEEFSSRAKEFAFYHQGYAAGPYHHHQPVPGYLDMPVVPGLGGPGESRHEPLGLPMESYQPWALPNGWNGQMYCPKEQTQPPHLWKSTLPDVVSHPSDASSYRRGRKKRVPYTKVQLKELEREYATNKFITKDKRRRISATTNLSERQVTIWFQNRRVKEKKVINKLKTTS
# [5] = inhibitors of hydroxyurea-induced Chk1 phosphorylation, primary screen, imaging, HeLa, phospho-Chk1 antibody, percent positive cells (AID 1186); details: hydroxyurea-induced phospho-Chk1 immunofluorescence imaging, higher = more signal
# [6] = inhibitors of hydroxyurea-induced Chk1 phosphorylation, primary screen, imaging, HeLa, phospho-Chk1 nuclear intensity (AID 1187); details: hydroxyurea-induced phospho-Chk1 immunofluorescence imaging, higher = more signal
SMILES,composite z-score [1],composite z-score [2],z-score [3],z-score [4],z-score [5],z-score [6]
COC(=O)[C@@]1(Cc2ccc(OC)cc2)[C@H]2c3cc(C(=O)N4CCCC4)n(CCc4ccc(OC)c(Br)c4)c3C[C@H]2CN1C(=O)c1ccccc1,-0.0245 (inactive),-0.879,-1.17,-4.39 (inactive),-0.299 (inactive),-0.0792 (inactive)
CC(C)C[C@@H]1NC(=O)[C@@]23C(=O)N[C@@H](Cc4ccccc4)C2[C@H](C)[C@@]2(C)O[C@H]2C3/C=C/C/C=C\CNC(=O)[C@@H](CC(C)C)NC1=O (stereo partly specified),0.549 (inactive),0.414,-0.0432,-6.77 (inactive),-0.0685 (inactive),0.0529 (inactive)
COc1ccc(NN2C(C(O)c3ccc(OC)cc3)C=CC3C(=O)N(C4CCCCC4)C(=O)C32)cc1 (stereo unspecified),1.3 (inactive),0.7,-0.346,-4.51 (inactive),-1.28 (inactive),-1.13 (inactive)
CCOC(=O)C[C@H]1[C@H](OC(=O)c2ccc(C(=O)c3ccccc3)cc2)[C@@H](NC(=O)c2ccc3ccccc3c2)c2cc(OCCCO)ccc2N1C(=O)c1ccc2ccccc2n1,0.27 (inactive),0.197,-2.68,-1.96 (inactive),-0.318 (inactive),0.25 (inactive)
CCCCC=C[C@@H](NC(=O)c1ccc(C(F)(F)F)cc1)c1ccccc1,0.0581 (inactive),-0.11,0.185,-3.7 (inactive),-0.587 (inactive),-1.16 (inactive)
C=C(/C(=C/C[C@@H](OC(C)=O)c1ccccc1OCCO)c1cc(C(=O)OC)ccc1OC)C(C)C,0.988 (inactive),0.839,-2.8,-4.71 (inactive),0.689 (inactive),0.766 (inactive)
NCCCC[C@@H]1NC(=O)[C@H]2C[C@@H](C(=O)NCc3ccc(F)cc3)[C@@H](c3cccc(OCCO)c3)N2C1=O,0.752 (inactive),0.837,0.0979,5.72 (inactive),-0.281 (inactive),-0.45 (inactive)
COC(=O)C1=CC(CCCO)=CC(c2ccc(CN3CCCC3)cc2)N(Cc2sc3ccccc3c2Cl)C=C1C(=O)OC (stereo unspecified),4.74 (inactive),0.916,-1.95,-1.23 (inactive),-0.438 (inactive),-0.402 (inactive)
C=CC[C@@]1(C(=O)O)N=C(c2ccc(OCCCO)cc2)O[C@@H]1c1ccccc1CN=[N+]=[N-],-0.207 (inactive),0.563,-1.34,-6.29 (inactive),-0.222 (inactive),-0.0145 (inactive)
O=C1c2ccccc2[C@](Cc2ccccc2I)(C(=O)O)[C@H](c2ccc(CO)cc2)N1Cc1ccccc1,0.947 (inactive),0.754,0.387,-4.44 (inactive),-0.422 (inactive),-0.204 (inactive)
CN(C)CCCC[C@@H]1NC(=O)[C@@H]2C[C@H](C(=O)NCc3ccc(F)cc3)[C@H](c3ccc(O)cc3)N2C1=O,-0.23 (inactive),0.886,-0.532,-1.16 (inactive),0.336 (inactive),0.142 (inactive)
CCCC[C@@H]1C[C@H]1[C@@H](NC(=O)c1ccc(C(F)(F)F)cc1)c1ccc(C(=O)OC)cc1,-0.0437 (inactive),0.368,-0.557,-0.759 (inactive),0.894 (inactive),0.397 (inactive)
COCC(=C=CC[C@@H](O)c1cccc(OCCO)c1)C[C@@H](O)COCc1ccccc1,0.0062 (inactive),0.0674,-1.71,-3.67 (inactive),-0.789 (inactive),-0.407 (inactive)
CC(C)C[C@H]1NC(=O)[C@@H](C)NC(=O)[C@@]23C(=O)N[C@@H](Cc4ccccc4)C2[C@H](C)[C@@]2(C)O[C@H]2C3/C=C/C/C=C\CNC1=O (stereo partly specified),1.06 (inactive),0.679,0.234,-6.94 (inactive),0.255 (inactive),0.0218 (inactive)
NCCCC[C@@H]1NC(=O)[C@H]2C[C@@H](C(=O)NCc3ccc(F)cc3)[C@@H](c3ccc(O)cc3)N2C1=O,2.07 (inactive),0.563,0.338,-4.42 (inactive),-0.52 (inactive),-0.367 (inactive)
C#CCN=C(N)N,0.189 (inactive),0.391,-0.624,-0.327 (inactive),-0.351 (inactive),-0.447 (inactive)

SMILES,composite z-score [1],composite z-score [2],z-score [3],z-score [4],z-score [5],z-score [6]
C=CCC(OC(C)=O)[C@@H]1[C@@H](N(Cc2ccc(-c3cccc(C(F)(F)F)c3)o2)C(=O)c2cccc3ccccc23)c2cc(OCCCO)ccc2N1C(=O)c1ccc2ccccc2c1 (stereo partly specified),0.184 (inactive),-0.563,-2.73,-2.32 (inactive),-0.675 (inactive),-0.36 (inactive)
COc1ccc(NC(=O)O[C@H]2[C@H](OC(=O)Nc3ccc4c(c3)OCO4)[C@H](OC(=O)Nc3ccc4c(c3)OCO4)[C@@H](OC)O[C@@H]2CO)cc1,1.04 (inactive),0.866,-2.24,-4.94 (inactive),-0.246 (inactive),0.267 (inactive)
C=CCC(OC(C)=O)[C@@H]1[C@@H](N(Cc2ccc(-c3cccc(C(F)(F)F)c3)o2)C(=O)c2cccc3ccccc23)c2cc(OCCCO)ccc2N1C(=O)c1ccc2ccccc2n1 (stereo partly specified),-0.279 (inactive),-0.0301,-2.15,-2.09 (inactive),-0.131 (inactive),0.228 (inactive)
COC(=O)C1(CC(C)C)C=C2C(=C(C(C)C)C(=O)C2C)CN1 (stereo unspecified),-0.418 (inactive),0.172,1.24,-6.06 (inactive),0.677 (inactive),0.675 (inactive)
C=CC[C@]1(C(=O)NCCCOC)N=C(c2ccc(OCCCO)cc2)O[C@H]1c1ccccc1,0.227 (inactive),0.659,-0.67,-6.7 (inactive),-0.132 (inactive),0.0245 (inactive)
CCc1cccc(NC(=O)O[C@H]2[C@H](OC(=O)Nc3ccc4c(c3)OCO4)[C@H](OC(=O)Nc3ccc4c(c3)OCO4)[C@@H](OC)O[C@@H]2CO)c1,2.3 (inactive),0.791,-2.26,-9.9 (active),-0.392 (inactive),-0.0612 (inactive)
CC(C)C[C@H]1NC(=O)[C@@]23C(=O)N[C@@H](Cc4ccccc4)C2[C@H](C)[C@@]2(C)O[C@H]2C3/C=C/C/C=C\CNC(=O)[C@@H]2CCCN2C1=O (stereo partly specified),1.73 (inactive),0.0626,1.18,-5.47 (inactive),0.216 (inactive),0.162 (inactive)
COc1ccccc1CN1C(=O)c2ccccc2[C@@H](C(=O)NCCCN(C)C)[C@@H]1c1ccc(CO)cc1,-0.0888 (inactive),0.66,-2.34,3.27 (inactive),-0.343 (inactive),-0.136 (inactive)
C[N+](C)(C)CCCCCCNC(=O)[C@@H]1C[C@@H]2C(=O)N[C@@H](Cc3ccccc3)C(=O)N2[C@@H]1c1ccc(O)cc1,1.13 (inactive),0.841,-0.324,-2.44 (inactive),0.459 (inactive),0.496 (inactive)
CN(C)CCCNC(=O)[C@@]1(Cc2ccccc2I)c2ccccc2C(=O)N(Cc2ccccc2)[C@H]1c1ccc(CO)cc1,0.869 (inactive),0.828,-2.21,-0.783 (inactive),0.22 (inactive),0.276 (inactive)
N#Cc1ccc(C(O)C2C=CC3C(=O)N(c4ccccc4)C(=O)C3N2Nc2ccc([N+](=O)[O-])cc2)cc1 (stereo unspecified),1.04 (inactive),0.807,-1.84,-4.34 (inactive),-0.138 (inactive),-1.24 (inactive)
O=C1OCCC=C[C@H]2OC34C=CCN(c5ccc(Cl)cc5)C(=O)[C@H]3N(CCO)C(=O)[C@@H]4C12 (stereo partly specified),-0.379 (inactive),0.561,-0.136,-5.37 (inactive),-0.399 (inactive),-0.576 (inactive)
[N-]=[N+]=NCc1ccccc1[C@H]1OC(c2ccc(OCCCO)cc2)=N[C@@]1(Cc1ccccc1)C(=O)N1CCOCC1,0.0472 (inactive),0.667,-2.62,-3.37 (inactive),-0.11 (inactive),-0.185 (inactive)
COCCOC(=O)N1C(=O)[C@@]2(c3cc(C#CC4(O)CCCCCC4)ccc31)[C@H](C(=O)NC[C@H](O)c1ccccc1)[C@H]1C(=O)O[C@H](c3ccccc3)[C@H](c3ccccc3)N1[C@@H]2c1ccc(O)cc1,0.273 (inactive),0.78,-0.44,-1.8 (inactive),0.302 (inactive),0.487 (inactive)
C[C@H]1C2[C@H](Cc3ccccc3)NC(=O)[C@]23C(=O)NCC(=O)N2CCC[C@H]2C(=O)NC/C=C\C/C=C/C3[C@@H]2O[C@]12C (stereo partly specified),0.358 (inactive),0.341,0.876,-2.22 (inactive),0.353 (inactive),0.133 (inactive)
